Our source for the growth values is PubChem BioAssay (NCI).

The panel holds about 83,000 compounds, 20% with a hit somewhere; the sample as a whole holds those more often.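 In brief: 96-well plates, 48 h treatment, single concentration, percent growth endpoint.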 A number with no mark means an inactive call. Calls of active or inactive are those of the source. The calls were made as follows: active = growth percent below 10; inactive = the rest.

What all share (assay): NCI-60 one-dose screen, 48 h (100 = growth as untreated, 0 = no growth, -100 = all killed)
For experiment [1], the system named is SK-MEL-2 melanoma. As to conditions: 10 µM unless noted.
The subject of experiment [2] is EKVX NSCLC. As to conditions: 10 µM unless noted.
Experiment [3] has as its system SN12C renal. As to conditions: 10 µM unless noted.
The test system of experiment [4] is ACHN renal. Particulars: 10 µM unless noted.
Experiment [5] has as its system CAKI-1 renal. As to conditions: 10 µM.
The test system of experiment [6] is A498 renal. As to conditions: 10 µM unless noted.
Experiment [7] has as its system CCRF-CEM leukemia. Particulars: 10 µM unless noted.
In experiment [8] the test system is MOLT-4 leukemia. Particulars: 10 µM unless noted.
Experiment [9] has as its system SR leukemia. As to conditions: 10 µM unless noted.
For experiment [10], the system named is RPMI-8226 leukemia. As to conditions: 10 µM unless noted.
The test system of experiment [11] is OVCAR-8 ovarian. As to conditions: 10 µM unless noted.
Experiment [12] relates to OVCAR-5 ovarian. As to conditions: 10 µM unless noted.
Experiment [13] concerns OVCAR-4 ovarian. Particulars: 10 µM unless noted.
Experiment [14] relates to SK-OV-3 ovarian. As to conditions: 10 µM unless noted.
In experiment [15] the test system is IGROV1 ovarian. Particulars: 10 µM unless noted.
Experiment [16] concerns OVCAR-3 ovarian. As to conditions: 10 µM unless noted.
Experiment [17] concerns HS 578T breast. Particulars: 10 µM unless noted.
The test system of experiment [18] is NCI/ADR-RES ovarian. As to conditions: 10 µM unless noted.
Experiment [19] concerns UO-31 renal. As to conditions: 10 µM unless noted.
Experiment [20] has as its system TK-10 renal. Particulars: 10 µM unless noted.

With `CN(C)CCS(=O)(=O)Nc1cc(-c2ccc3ncnc(Nc4ccc(F)c(Cl)c4)c3c2)cnc1Cl`, the growth was -53.4% (active) in [1]; -9.17% (active) in [2]; 22.6% in experiment [3]; 20.2% in experiment [4]; -30.6% (active) in experiment [5]; -78% (active) in [6]. The growth was 0.907% (active) in [7]; -36.7% (active) in [8]; -29.1% (active) in experiment [9]; -39.9% (active) in experiment [10]; 13.7% in experiment [11]; -22.4% (active) in experiment [12]. Besides, the growth was 19.3% in experiment [13]; -42.7% (active) in [14]; -23.7% (active) in experiment [15]; -87% (active) in [16]; -7.53% (active) in experiment [17]; 14.9% in experiment [18].

Regarding `CCOC(=O)c1noc2c1CCc1cn(Cc3cc(OC)cc(OC)c3)cc1-2`, the growth was 92.1% in [1]; 107% in experiment [3]; 84% in experiment [19]; 81.7% in experiment [20]; 107% in [6]; 102% in experiment [7]. Besides, the growth in [8] is 79.5%; in experiment [9] it was 91.1%; in [10] it was 99.9%; in experiment [11] it was 107%; in experiment [12], 108%; in [13], 113%. The growth in experiment [14] is 101%; in [15] it was 110%; in experiment [16], 103%; in [17] it was 99.7%; in experiment [18] it was 97.9%.

Regarding `Nc1nccc(=S)[nH]1`, the growth in experiment [1] is 97.7%; in experiment [3], 101%; in experiment [19], 98.3%; in experiment [20] it was 95.6%; in experiment [6] it was 108%; in [7], 113%. The growth in [8] was 92.8%; in experiment [9] it was 87.1%; in [10], 96.6%; in experiment [11], 104%; in [12], 111%; in experiment [13], 114%. Moreover, the growth in [14] was 102%; in [16], 109%; in experiment [17], 103%; in [18], 107%.

In the case of `CCOC(=O)c1noc2c1CCc1c-2cn(Cc2ccc(OC)cc2)c1-c1cc(OC)c(OC)c(OC)c1`, the growth was 35.4% in experiment [1]; 44.7% in experiment [3]; 30.9% in [19]; 68.8% in experiment [20]; 56.2% in experiment [6]; 15% in experiment [7]. Moreover, the growth in experiment [8] is 18.5%; in experiment [9] it was 17.8%; in experiment [10], 24.7%; in experiment [11], 32.6%; in [12], 71.2%; in [13] it was 63.2%. For the same compound, the growth in experiment [14] was 65.3%; in experiment [16], 3.47% (active); in experiment [17], 8.37% (active); in experiment [18], 21.9%.

In the case of `COc1ccc(-c2nnc(SCC(=O)Nc3ccc(C(=O)/C=C/c4ccc(Cl)cc4)cc3)o2)cc1OC`, the growth in experiment [1] is 72%; in experiment [3] it was 47.8%; in [19], 72.3%; in experiment [20], 52.8%; in [6], 88.7%; in experiment [7], 65.1%. Moreover, the growth in experiment [8] is 41.1%; in experiment [9], 24.2%; in experiment [10], 59.4%; in experiment [11] it was 37.4%; in experiment [12], 90.5%; in experiment [13] it was -17.1% (active). The growth in experiment [14] was 87.4%; in experiment [15] it was 70.4%; in [16], 106%; in [17] it was 102%; in experiment [18], 38.4%.

Take `O=S(=O)(CCN1CCOCC1)Nc1cncc(-c2ccc3ncnc(Nc4ccc(F)c(Cl)c4)c3c2)c1`: the growth was 81.5% in experiment [1]; 66.7% in experiment [3]; 45.2% in [4]; 72.3% in experiment [5]; 73.1% in experiment [6]; 57.1% in [7]. Moreover, the growth was 71.7% in experiment [8]; 90% in experiment [9]; 82.4% in experiment [10]; 72.8% in [11]; 69.3% in [12]; 82.2% in experiment [13]. Further, the growth in experiment [14] was 33.5%; in experiment [15] it was 10.8%; in experiment [16], 50.6%; in [17], 37%; in experiment [18], 87.3%.

`COC(=O)CCCNS(=O)(=O)c1cc(C(=O)Nc2ccc(NC(=O)c3cc(S(=O)(=O)NCCCC(=O)OC)c(O)c(O)c3O)cc2)c(O)c(O)c1O`: the growth in experiment [1] is 98.6%; in [3], 85.3%; in experiment [19], 82.9%; in experiment [20], 94.9%; in experiment [4], 109%; in [6], 104%. Further, the growth is 58.6% in experiment [7]; 87.6% in experiment [8]; 70.4% in [9]; 96% in experiment [10]; 73.6% in experiment [11]; 107% in experiment [12]. The growth was 98.3% in [13]; 83.8% in experiment [14]; 102% in experiment [16]; 100% in [17]; 94.2% in experiment [18].

As for `CC(C)(C)NCC(O)COc1c(Br)c(Br)c(Br)c2c1OC(C)(C)C2` (configuration not stated), the growth in experiment [1] is -71.9% (active); in [3] it was 33.2%; in experiment [19] it was -81.8% (active); in experiment [20], -77.8% (active); in experiment [4] it was -60.1% (active); in experiment [7], -62.5% (active). The growth is -56.1% (active) in experiment [8]; -61.6% (active) in experiment [9]; -72.8% (active) in [10]; -54.8% (active) in [11]; -73.2% (active) in experiment [12]; 15.3% in experiment [13]. In addition, the growth in experiment [14] was 92.1%; in [15], -84.2% (active); in [17], -64.8% (active); in experiment [18], -15.9% (active).

Consider `N#CC(C#N)=C(C#N)c1c[nH]c2ccccc12`, for which the growth in [1] was 90.9%; in experiment [3], 79%; in experiment [19], 63.9%; in experiment [20], 98.9%; in experiment [4], 73.4%; in experiment [6] it was 101%. Besides, the growth in experiment [7] was 65.5%; in experiment [8] it was 75.7%; in [9] it was 58.1%; in experiment [10], 68.4%; in experiment [11], 87.7%; in experiment [12], 102%. Besides, the growth in experiment [13] is 73.5%; in [14], 82.7%; in [15], 75.2%; in experiment [16], 74.7%; in experiment [17] it was 87.7%; in [18] it was 96.1%.
